Measurements taken from ChEMBL document CHEMBL3433997, “St. Jude Leishmania screening dataset” (2016).

Target: Glucose transporter (Leishmania mexicana) (UniProt O61059)
Experiment: ST_JUDE_LEISH: Cytotoxicity at 2uM final concentration against transgenic Leishmania Mexicana promastigotes LmGT2 that are glucose transport deficient and complemented with the L. Mexicana glucose transporter 2. Activity is measured by DNA content using SYBR green in vitro
Format: functional

Row | Structure (SMILES) | inhibition [%]
1 | O=C(Nc1ccc(Oc2ccccc2)cc1)N(Cc1ccc(-c2cccc(CN3CCNCC3)c2)cc1)C1CCN(Cc2ccccc2)CC1 | 3.01
2 | CC(O)CNc1nc2ccccc2n1CC(=O)Nc1cccc(C(=O)Nc2cccc(C(F)(F)F)c2)c1 (stereo unspecified) | 4.48
3 | CCc1cn(C)c2c(N3CCCC3=O)cc(C(=O)N[C@@H](Cc3ccccc3)[C@H](O)CNC3CCCCC3)cc12 | 11.5
4 | O=C(/C=C/c1ccc(Cl)c(Cl)c1)NC1CCN(Cc2ccc(O)cc2)C1 (stereo unspecified) | -0.76
5 | Cc1cccc2nc(-c3ccc(-c4ccc(NC(=O)Nc5ccc(Cl)c(Cl)c5)cc4)cc3)[nH]c12 | 1.71
6 | CCCCCCCNc1cc(C)nc2ccc(OC)cc12 | 12.4
7 | Cc1ccc(C(C)C)cc1CON1C(=N)N=C(N)NC1(C)C | 10.9
8 | CC(C)(CNC(=O)C1CCN(CCOc2ccc(Cl)cc2)CC1)c1nc(-c2ccc(Cl)c(O)c2)c(-c2ccncc2)[nH]1 | -0.21
9 | Cc1cccc2nc(-c3cccc(-c4ccc(NC(=O)Cc5ccc[n+]([O-])c5)cc4)c3)[nH]c12 | 0.56
10 | Cc1ccc(C(=O)Nc2ccc(Nc3ccnc4cc(-c5ccncc5)ccc34)cc2O)cc1 | 1.37
11 | Cc1cccc(C)c1CNc1nc(N2CCOCC2)cc2c(C)c(C)[nH]c12 | 4.38
12 | O=C1CCCN1CCCNCc1ccc(-c2ccc(-c3nc4cc(F)ccc4[nH]3)s2)cc1 | 6.85
13 | CCOc1ccc(Nc2nc(N)c3ccccc3n2)cc1 | 6.25
14 | Cc1ccc2[nH]c3c(NCCN(C)C)ncnc3c2c1 | -0.07
15 | Cc1[nH]c(C)c(-c2ccc(OCc3ccccc3)cc2)c(=O)c1Br | -2.04
16 | NCCNc1ccc([N+](=O)[O-])cc1C(=O)Nc1cccc(C(F)(F)F)c1 | 3.98
17 | FC(F)(F)c1ccc2[nH]c(-c3ccc(-c4ccc(CN5CCN(c6cnccn6)CC5)cc4)cc3)nc2c1 | 7.09
18 | CN(Cc1cc(C(F)(F)F)cc(C(F)(F)F)c1)C(=O)C1CNCC1c1ccc(F)cc1 (stereo unspecified) | 3.05
19 | Cc1csc(NC(=O)c2cn(-c3ccccc3)nc2-c2cccs2)n1 | 0.74
20 | O=C(O)c1ccc(NC(=O)C2CC(=O)N(Cc3ccc(Cl)cc3)C(=Nc3ccc(Cl)cc3)S2)cc1 (stereo unspecified) | 1.01
21 | CCOc1c(OC)ccc2c1CCN(CCN1CCC(CNC(=O)c3ccc(-c4ccc(C#N)cc4)cc3)CC1)C2 | 1.45
22 | c1ccc([C@H]2CN3CCSC3=N2)cc1 | -0.34
23 | O=C(NC1CC1)c1ccc(N2CCCC(COc3ccc4c(c3)CCCC4)C2)nc1 (stereo unspecified) | 1.93
24 | Cc1cc2c(NC(=O)NC3CCN(CCc4ccccc4Cl)CC3)cccc2cn1 | 1.68
25 | Nc1ncc(-c2ccc(Br)cc2)c(N)n1 | -0.3
26 | CN1CCC(NCc2ccc(-c3cnc(NCc4ccccc4)nc3)cc2)CC1 | 2.57
